# Results: PubChem BioAssay (NCATS)
# Records with an inconclusive call do not appear. Where a call stands in place of a potency, no number is given. Calls of active or inactive are those of the source. The call rests on the fitted dose curve; in most records, active means well fitted cell-killing curve with a large enough effect; inconclusive means small, poorly fitted or top-dose-only effect, or effect the other way; inactive means flat fitted curve, though single readings scatter.
# System: PA-1
# Assay: Primary qHTS to identify gynecologic anti-cancer compounds using libraries of approved drugs and bioactive compounds (AID 1345084); further: nearly all actives have a fitted effect of over 55% in size
# Details: Gynecologic cancer cell panel viability, ATPlite luminescence, 48 h; series mostly up to 57.5 µM
# Summary of the method: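 48 h compound exposure at 37 C, 5% CO2; five-point qHTS. ATPlite luminescence readout of cell ATP.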
row,Compound,Potency
1,NCC(=O)O,inactive
2,Cc1c(N)cccc1C(F)(F)F,inactive
3,O=C(O)CCC(=O)OC[C@@H](NC(=O)C(Cl)Cl)[C@H](O)c1ccc([N+](=O)[O-])cc1,inactive
4,O=C(COCCOCCOCC(=O)Nc1c(I)cc(I)c(C(=O)O)c1I)Nc1c(I)cc(I)c(C(=O)O)c1I,inactive
5,CC(=O)[C@@]1(O)CC[C@H]2[C@@H]3C[C@H](C)C4=CC(=O)CC[C@]4(C)[C@H]3CC[C@@]21C,inactive
6,CCN(CC)CC(=O)OCC(=O)[C@@]1(O)CC[C@H]2[C@@H]3CCC4=CC(=O)CC[C@]4(C)[C@H]3[C@@H](O)C[C@@]21C,inactive
7,C[C@@]12CCC[C@H]1[C@@H]1CC[C@H]3C[C@@H](O)CC[C@]3(C)[C@H]1CC2,inactive
8,CCCCC(CC)COC(=O)c1ccccc1C(=O)O (stereo not drawn),inactive
9,N=C(N)c1ccc(OCCCOc2ccc(C(=N)N)cc2)cc1,inactive
10,CC(C)(C)CC(=O)OCC(=O)[C@@]1(O)CC[C@H]2[C@@H]3CCC4=CC(=O)C=C[C@]4(C)[C@H]3[C@@H](O)C[C@@]21C,inactive
11,CN=C(N)NC(=O)Nc1c(C)cccc1C,inactive
12,CO[C@@H]1[C@@H](O[C@@H]2O[C@H](C)[C@@H](O[C@H]3C[C@@](C)(O)[C@@H](O)[C@H](C)O3)[C@H](N(C)C)[C@H]2O)[C@@H](CC=O)C[C@@H](C)[C@@H](O[C@@H]2CC[C@H](N(C)C)[C@@H](C)O2)/C=C/C=C/C[C@@H](C)OC(=O)C[C@H]1OC(C)=O,inactive
13,CN(C)CCOC(c1ccccc1)c1ccc(Br)cc1 (stereo not drawn),inactive
